PubChem BioAssay (EPA / NIEHS)
Inconclusive results are not listed. Activity calls are given as the source filed them. How the source made its calls, unless noted: active means hit-call score of the fitted dose curve at least 0.9, where 1 is the maximum; inconclusive means response in the unintended direction; inactive means score below 0.9.

Assays:
[1] = biological target: Nuclear receptor subfamily 1 group I member 3 (Homo sapiens) (UniProt Q14994); experiment: ATG_CAR_TRANS: Attagene TRANS-FACTORIAL HepG2 Assay for human Constitutive Androstane Receptor (CAR) (AID 2282969); settings: HepG2 Attagene TRANS-FACTORIAL CAR reporter;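 further: activators raise reporter mRNA above DMSO so AC50 marks induction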
Sequence of Nuclear receptor subfamily 1 group I member 3 (Homo sapiens) (Q14994 whole entry, looked up, the tested form may be a part): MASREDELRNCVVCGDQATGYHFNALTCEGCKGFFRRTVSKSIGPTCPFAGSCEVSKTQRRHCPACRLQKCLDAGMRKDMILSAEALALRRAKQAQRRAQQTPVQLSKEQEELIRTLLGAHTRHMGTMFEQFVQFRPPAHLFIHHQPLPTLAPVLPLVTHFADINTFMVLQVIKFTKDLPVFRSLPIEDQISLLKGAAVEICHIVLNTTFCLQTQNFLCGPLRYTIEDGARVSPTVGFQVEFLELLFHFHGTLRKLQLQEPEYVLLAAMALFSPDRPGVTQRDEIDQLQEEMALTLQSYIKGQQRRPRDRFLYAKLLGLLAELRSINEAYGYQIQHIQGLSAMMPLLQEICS
Procedure, shortened: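 HepG2 cells transiently transfected with GAL4-UAS reporter units; TRANS format reads activity of exogenous chimeric NR-Gal4 protein. After 24 h dosing, reporter mRNA quantified by RT-PCR, 6-FAM labelling and capillary electrophoresis; gain of signal fitted against DMSO.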

[2] = biological target: Estrogen receptor (Homo sapiens) (UniProt P03372); experiment: ATG_ERa_TRANS: Attagene TRANS-FACTORIAL HepG2 Assay for human Estrogen Receptor alpha (ERa) (AID 2282970); settings: HepG2 Attagene TRANS ERa GAL4 reporter, mRNA
Sequence of Estrogen receptor (Homo sapiens) (P03372 whole entry, looked up, the tested form may be a part): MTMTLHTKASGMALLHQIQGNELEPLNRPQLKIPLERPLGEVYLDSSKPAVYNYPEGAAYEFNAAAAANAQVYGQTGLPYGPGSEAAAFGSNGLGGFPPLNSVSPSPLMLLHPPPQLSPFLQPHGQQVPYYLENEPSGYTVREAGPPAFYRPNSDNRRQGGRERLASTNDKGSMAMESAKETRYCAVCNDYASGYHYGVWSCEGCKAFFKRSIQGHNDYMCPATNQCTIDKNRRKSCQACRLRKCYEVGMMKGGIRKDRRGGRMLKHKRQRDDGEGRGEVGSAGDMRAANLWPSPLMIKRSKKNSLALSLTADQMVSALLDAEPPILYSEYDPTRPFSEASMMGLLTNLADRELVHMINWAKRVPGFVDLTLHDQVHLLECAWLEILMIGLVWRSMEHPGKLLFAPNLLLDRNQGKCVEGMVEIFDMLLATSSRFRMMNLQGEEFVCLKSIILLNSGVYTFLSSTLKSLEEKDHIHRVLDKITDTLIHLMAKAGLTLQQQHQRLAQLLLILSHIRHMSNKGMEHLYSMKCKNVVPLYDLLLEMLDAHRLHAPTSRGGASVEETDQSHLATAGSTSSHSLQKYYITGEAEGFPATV
Procedure, shortened: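 Transactivation via ERa-Gal4 chimera in HepG2; 24 hour incubation; reporter mRNA detected by fluorescence RT-PCR and capillary electrophoresis.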

[3] = biological target: X-box-binding protein 1 (Homo sapiens) (UniProt P17861); experiment: ATG_Xbp1_CIS: Attagene CIS-FACTORIAL HepG2 Assay for human X-box Binding Protein 1 (XBP1) (AID 2282972; active means hit-call score of the fitted dose curve at least 0.9, where 1 is the maximum; inactive means score below 0.9); settings: HepG2 XBP1 cis-element reporter, Attagene multiplex; actives raise or lower the signal
Sequence of X-box-binding protein 1 (Homo sapiens) (P17861 whole entry, looked up): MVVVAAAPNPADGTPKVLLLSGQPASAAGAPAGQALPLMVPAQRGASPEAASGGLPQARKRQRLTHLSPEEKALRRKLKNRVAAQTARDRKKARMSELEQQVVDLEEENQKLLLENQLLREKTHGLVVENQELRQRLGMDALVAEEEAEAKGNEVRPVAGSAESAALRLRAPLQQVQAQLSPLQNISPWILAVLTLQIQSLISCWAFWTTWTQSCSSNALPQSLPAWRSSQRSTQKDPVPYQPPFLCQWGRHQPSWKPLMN
Procedure, shortened: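 After a 24-hour chemical exposure of HepG2 cells carrying cis-regulated reporters, reporter mRNA levels are assessed. Quantification uses RT-PCR, 6-FAM labelling and capillary electrophoresis. Gain- or loss-of-signal is fitted against DMSO.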

[4] = ATG_M_19_TRANS: Attagene TRANS-FACTORIAL HepG2 Assay for M19 Transcription Factor (Internal Marker) (AID 2282974); settings: HepG2 Attagene TRANS-FACTORIAL M19 internal marker reporter
Procedure, shortened: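 Multiplexed TRANS format: HepG2 liver cells bearing transient GAL4-UAS reporter units, chemical treatment 24 h, reporter transcripts quantified by RT-PCR plus capillary electrophoresis. DMSO defines baseline.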

[5] = ATG_GAL4_TRANS: Attagene TRANS-FACTORIAL HepG2 Assay for GAL4 (Internal Marker) (AID 2282976); settings: HepG2 Attagene TRANS GAL4 internal marker reporter
Procedure, shortened: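 Fluorescence from capillary electrophoresis of labelled RT-PCR products quantifies reporter mRNA induction after 24 h dosing of HepG2 cells carrying transfected GAL4-UAS reporter transcription units. Vehicle DMSO serves as baseline.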

[6] = biological target: Glucocorticoid receptor (Homo sapiens) (UniProt P04150); experiment: ATG_GR_TRANS: Attagene TRANS-FACTORIAL HepG2 Assay for human Glucocorticoid Receptor (GR) (AID 2282978); settings: HepG2 Attagene TRANS GR reporter, mRNA transcription;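 further: activators score as hits since higher reporter transcript over DMSO is fitted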
Sequence of Glucocorticoid receptor (Homo sapiens) (P04150 whole entry, looked up, the tested form may be a part): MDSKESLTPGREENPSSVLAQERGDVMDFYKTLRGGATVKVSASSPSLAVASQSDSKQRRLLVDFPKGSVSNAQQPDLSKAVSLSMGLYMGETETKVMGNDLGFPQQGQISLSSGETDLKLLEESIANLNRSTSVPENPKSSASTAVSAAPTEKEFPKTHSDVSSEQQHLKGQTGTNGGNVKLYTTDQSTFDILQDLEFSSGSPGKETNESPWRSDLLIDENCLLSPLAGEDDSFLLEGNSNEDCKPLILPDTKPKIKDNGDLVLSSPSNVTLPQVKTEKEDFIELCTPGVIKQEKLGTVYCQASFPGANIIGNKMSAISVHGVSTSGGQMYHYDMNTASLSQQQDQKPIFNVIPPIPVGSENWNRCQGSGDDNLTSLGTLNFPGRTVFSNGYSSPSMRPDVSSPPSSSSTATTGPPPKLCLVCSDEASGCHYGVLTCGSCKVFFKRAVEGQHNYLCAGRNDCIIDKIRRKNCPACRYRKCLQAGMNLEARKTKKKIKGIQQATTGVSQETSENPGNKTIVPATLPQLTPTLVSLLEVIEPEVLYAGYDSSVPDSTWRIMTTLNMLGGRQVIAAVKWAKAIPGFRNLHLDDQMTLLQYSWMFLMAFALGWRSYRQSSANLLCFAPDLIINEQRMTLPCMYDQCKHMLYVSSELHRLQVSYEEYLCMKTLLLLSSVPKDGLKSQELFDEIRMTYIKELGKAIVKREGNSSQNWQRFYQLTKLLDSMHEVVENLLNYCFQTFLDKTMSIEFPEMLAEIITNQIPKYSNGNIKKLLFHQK
Procedure, shortened: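 Transiently transfected HepG2 cells express chimeric NR-GAL4 proteins acting on GAL4-UAS reporter units. Compounds are applied for 24 h. mRNA induction over DMSO is measured by capillary electrophoresis.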

[7] = biological target: Steroid hormone receptor ERR1 (Homo sapiens) (UniProt P11474); experiment: ATG_ERRa_TRANS: Attagene TRANS-FACTORIAL HepG2 Assay for human Estrogen-Related Receptor alpha (ERRa) (AID 2282971); settings: HepG2 Attagene TRANS reporter, ERRa transactivation
Sequence of Steroid hormone receptor ERR1 (Homo sapiens) (P11474 whole entry, looked up, the tested form may be a part): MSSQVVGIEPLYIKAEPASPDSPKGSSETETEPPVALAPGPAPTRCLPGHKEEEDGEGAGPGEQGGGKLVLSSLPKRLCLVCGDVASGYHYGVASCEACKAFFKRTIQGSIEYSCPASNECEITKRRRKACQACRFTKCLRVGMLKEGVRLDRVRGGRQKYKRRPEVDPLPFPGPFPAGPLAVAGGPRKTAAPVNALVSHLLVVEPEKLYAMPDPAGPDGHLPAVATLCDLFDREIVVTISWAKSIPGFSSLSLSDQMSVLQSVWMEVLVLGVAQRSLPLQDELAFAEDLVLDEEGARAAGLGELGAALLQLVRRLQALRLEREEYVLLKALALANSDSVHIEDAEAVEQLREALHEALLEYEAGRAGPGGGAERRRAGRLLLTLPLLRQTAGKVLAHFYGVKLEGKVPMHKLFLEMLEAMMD
Procedure, shortened: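 HepG2 cells were transiently transfected with multiple GAL4-UAS reporter units, then dosed with compound for 24 h. Total RNA was reverse-transcribed, reporter cDNA PCR-amplified and fluorescently labelled, and fragments resolved by capillary electrophoresis; induction was compared with DMSO.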

Measured: outcome

Nc1nc(N)nc(Cl)n1
inactive: [1] | [2] | [3] | [4] | [5]

CCCCC(CC)C(=O)Cl (configuration not stated)
inactive: [2] | [3] | [4]

COc1ccc(N)cc1
inactive: [3] | [4] | [5] | [6]

Cc1cccc(C)c1NC(=O)CN1CCCC1=O
inactive: [3]

COc1ccccc1N
inactive: [7] | [3] | [4] | [5]

CNC(=O)CSP(=O)(OC)OC
inactive: [3] | [4] | [6]

CCC[N+](CCC)(CCC)CCC
inactive: [7] | [3] | [4] | [5]

Cc1cc(C(F)(C(F)(F)F)C(F)(F)F)ccc1NC(=O)c1cccc(I)c1C(=O)NC(C)(C)CS(C)(=O)=O
inactive: [2] | [4] | [6]
